Most compounds without a hit are left out; they make up all but 2.1% or so of the library.
TDP43 rescue = inhibitors of TDP-43 toxicity in yeast. TDP-43 expressing yeast growth rescue, BacTiter-Glo, 24 h. Potency, µM (doses to about 46.1 µM), inactives show at the top dose growth rescue (activation), most hits filed as activators. actives 1.8% (n = 410,000); note: % of control where 0% means no effect; nearly all actives have a fitted effect of over 50% in size
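Luminescence from BacTiter-Glo reports growth of TDP-43-expressing yeast after 24 hr at 30 deg C with compound. Cells were raffinose-pregrown to mid-log, then seeded in galactose medium at OD600=0.02.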
TSG101-PTAP inh = blocks PTAP/TSG101 interaction to inhibit HIV-1 budding; Q99816; Fluorescence polarization, FITC-PTAP peptide / Tsg101 binding; Potency, µM (top dose mostly 115 µM), inactives show at the highest dose activity change, negative = inhibition, most hits filed as inhibitors; 340,000 tested, under 10 active; AID 493005; active = well fitted inhibition curve with a large enough effect in the main read-out, with a control signal flat, not every such curve was filed as active; inconclusive = small, poorly fitted or top-dose-only effect, or effect the other way, or a change in a side signal; inactive = no such curve, though single readings can be large or run the other way; note: % of control where 0% means no effect
Target sequence (Q99816 whole entry, looked up): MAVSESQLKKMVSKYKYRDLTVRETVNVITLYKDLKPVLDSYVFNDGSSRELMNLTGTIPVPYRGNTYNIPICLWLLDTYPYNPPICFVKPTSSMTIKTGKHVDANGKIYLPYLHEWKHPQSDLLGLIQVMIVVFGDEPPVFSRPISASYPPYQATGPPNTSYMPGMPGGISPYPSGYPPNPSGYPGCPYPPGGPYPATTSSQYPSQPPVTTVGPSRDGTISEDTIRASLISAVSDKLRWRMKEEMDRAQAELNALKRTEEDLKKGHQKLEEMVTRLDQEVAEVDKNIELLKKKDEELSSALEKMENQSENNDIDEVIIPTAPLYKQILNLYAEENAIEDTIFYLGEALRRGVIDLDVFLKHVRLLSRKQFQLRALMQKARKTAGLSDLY
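FP read-out: FITC-PTAP peptide, 50 nM final, binding Tsg101 binding domain, 10 uM final; 20 min, r.t.; 10 mM HEPES pH 7.5, 0.15 M NaCl, 0.01% Tween 20, 3 mM EDTA, 0.1 mM TCEP.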
Abeta rescue = compounds reversing amyloid beta toxicity in yeast; Potency, µM (series often up to 46.1 µM), actives largely listed as activators; AID 1347071; actives 0.063% (n = 410,000); yeast expressing A-beta42, growth rescue, OD600, 48 h; response scale: 0% DMSO, 100% iron-clioquinol control; note: nearly all actives have a fitted effect of over 55% in size
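Yeast growth medium received pinned compounds, then yeast cells expressing toxic A-beta were added; plates incubated at 30 C for 48 hr. Growth read as absorbance at 600 nm, normalized to DMSO and equimolar FeCl3 plus clioquinol controls.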
FUS yeast rescue = suppressors of FUS proteinopathy in yeast. Potency, µM (highest dose often 76.6 µM), hits mostly activators. AID 1347120. S. cerevisiae FUS-expressing, growth rescue, OD600, 24 h. actives 0.24% (n = 390,000);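 note: plate controls were DMSO vehicle for no effect and reference control for full effect; nearly all actives have a fitted effect of over 55% in size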
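Galactose (2%) drives FUS expression in yeast precultured in raffinose; seeding density OD 0.005. Test compounds incubated 24hr at 30C and 99% humidity before absorbance at 600 nm was measured.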
aSyn yeast inh = inhibitors of alpha-synuclein toxicity in yeast; Yeast expressing alpha-synuclein, growth rescue, BacTiter-Glo, 24 h; Potency, µM (titrated, usually from 46.1 µM), without a hit: top-dose growth rescue (activation), hits mostly activators; actives 0.14% (n = 370,000); AID 652106; note: % of control where 0% means no effect; nearly all actives have a fitted effect of over 65% in size
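Readout is rescue of growth in alpha-synuclein-expressing yeast, so inhibitors of toxicity appear as activators. Growth after 24 hr at 30 deg C in galactose medium is quantified by luminescence.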
* = called active by the depositor; i = inactive; ? = inconclusive; . = no result given; [ ] = remark or other dose. Unless noted, calls come from the whole dose curve; as a rule, active = well fitted curve in the direction sought with a large enough effect; inconclusive = small, poorly fitted or top-dose-only effect, or another doubt; inactive = no such curve, though single readings can be large; an effect the other way counts as inactive or inconclusive. Potency is the fitted concentration of half-maximal effect.

SMILES	TDP43 rescue	TSG101-PTAP inh	Abeta rescue	FUS yeast rescue	aSyn yeast inh
N/C(=N\OC(=O)CC1CCCCC1)c1cccc(Br)c1	3.2µM*	-7%	i	i	-34%
O=C(Nc1cccn(Cc2c(Cl)cccc2Cl)c1=O)c1ccccc1Cl	4µM*	0%	i	i	-11%
Cc1cc(C)c2c(-n3cccc3)nn(CC#N)c2n1	13µM*	-7%	i	i	16%
O=C(CN1CCCc2ccccc21)NCCc1ccc(Cl)cc1	14µM*	-1%	i	i	5%
CCc1nc(-c2ccccc2O)n(-c2ccccc2)n1	14µM*	-5%	i	i	-9%
O=C(CN1CCN(c2nc(-c3ccccc3)cs2)CC1)Nc1ccc2c(c1)OCO2	-6%	-4%	i	i	7%
O=C(NN=Cc1ccco1)c1cccnc1	.	.	.	i	.
Cc1ccc(NC(=O)N2CCCC(c3nc(-c4ccc(F)cc4)no3)C2)cc1 (centres undefined)	35µM*	-1%	i	i	6%
Cc1cc(C)nc(NC(=O)/C=C/c2ccccc2Cl)c1	13µM*	-1%	i	.	-19%
O=C(c1cc2ccccc2[nH]1)c1cc2cc(O)ccc2[nH]1	.	.	.	.	-3%
O=C(Cn1ncc(Cl)c(Cl)c1=O)c1ccc2c(c1)OCCO2	22µM*	-2%	i	.	?
O=[N+]([O-])c1cccc(-c2nc(NCc3ccccc3)c3ccccc3n2)c1	9%	-4%	i	.	-2%
Cc1nc2ccccn2c1C(=O)CSc1ccccc1Cl	35µM*	-1%	i[9.22 µM]	i	9%
CCOC(=O)NN=C1c2ccccc2-c2ccccc21	5µM*	-1%	i	i	-1%
NNc1ncnc2scc(-c3ccc(Cl)cc3)c12	16µM*	3%	i	i	14%
CC(C)(C)c1ccc(C(=O)NCCc2csc3nc(-c4ccccc4F)nn23)cc1	35µM*	.	i	?	.
Cc1csc(NC(=O)CCc2c(C)nc3cc(-c4ccc(Cl)cc4)nn3c2C)n1	29%	-1%	i	i	8%
O=C(Nc1ccc(Br)cc1)c1ccc(F)c(S(=O)(=O)NCc2cccs2)c1	20µM*	-2%	?	i	?
CCCCCCn1c(-c2cccs2)n[nH]c1=S	-12%[0.397 µM]	0%	6.3µM*	i	2%
COc1ccc(Nc2c3c(nc4nncn24)CCC3)cc1Cl	22%	.	i	i	.
O=C(NCCc1nc2ccccc2n1CCCOc1ccccc1)C1CCCCC1	.	.	.	.	-1%
Cc1cccc(C(=O)Nc2sc3c(c2C(=O)O)CCC3)c1	-2%	-4%	i	i	-4%
CC1CCN(C(=O)c2ccc(NC3=C(Cl)C(=O)N(Cc4ccccc4)C3=O)cc2)CC1	16%	7%	i	i	?
Cc1ccccc1CSCc1ccc(C(=O)NCCc2ccccc2)o1	35µM*	.	i	i	22%
COc1ccc(-n2c(SCC(=O)Nc3nccs3)nc3sc4c(c3c2=O)CCN(C)C4)cc1	-18%	1%	i	28µM*	6%
SMILES	TDP43 rescue	TSG101-PTAP inh	Abeta rescue	FUS yeast rescue	aSyn yeast inh
O=S(=O)(c1ccccc1)N1CCN=C1SCc1c(F)cccc1Cl	11µM*	-1%	i	.	7%
Cc1cccc(-n2ccnc2SCC(=O)Nc2ccc3c(c2)OCCO3)c1	?	-4%	i	i	9%
Cc1n[nH]c2ccccc2c1=O	0%	-6%	i	.	5%
Cc1sc2ccccc2[n+]1CC(=O)O	6%	0%	i	i	-4%
COC(=O)[C@@]12C[C@@H](CC(=O)NCCCN3CCCC3=O)C(=O)N(Cc3ccccc3)C1=CCC(C)(C)C2	?	.	i	i	3%
CCC1Nc2ncnc(N3CCc4ccccc4C3)c2N(Cc2ccc(Br)cc2)C1=O (centres undefined)	35µM*	.	i	?	?

Screening data deposited in PubChem by National Center for Advancing Translational Sciences (NCATS).
